Assay outcomes (PubChem)
KB-V1 cytotox = KB-V1 MDR subline cytotoxicity | KB-V1 MDR cells viability, CellTiter-Glo, 72 h | Potency, µM (highest dose often 46.1 µM), most hits filed as cytotoxic | 400,000 tested, 3.4% active; also: nearly all actives have a fitted effect of over 60% in size
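In this primary screen, KB-V1 cells overexpressing P-gp are incubated with library compounds (lowest to highest concentration) for 72 h at 37 degrees C before a luminescent ATP viability read.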
HT1080-NT tox = kills 2HG-producing HT-1080-NT fibrosarcoma cells; Potency, µM (doses to about 46.1 µM), usual class: cytotoxic; HT-1080-NT fibrosarcoma viability, CellTiter-Glo ATP luminescence, 48 h; 360,000 tested, 1.6% active; AID 686970;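 also: NT is the 2HG producing partner of a matched IDH1 knockdown line; nearly all actives have a fitted effect of over 55% in size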
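750 cells/well, RPMI + 5% FBS; 2 h settle, compound pin-transfer, 48 h at 37 degrees C. CellTiter-Glo 10 min RT, luminescence. Normalized to DMSO and media-only wells.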
KB-3-1 cytotox = KB-3-1 parental cell cytotoxicity; KB-3-1 viability, CellTiter-Glo ATP luminescence, 72 h; Potency, µM (highest dose often 46.1 µM), actives largely listed as cytotoxic; 400,000 tested, 1.4% active; AID 1347075; also: nearly all actives have a fitted effect of over 60% in size
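Luminescent ATP read-out (CellTiter-Glo) measures survival of drug-naive KB-3-1 cells after 72 h compound exposure at 37 °C. Titration series was screened from lowest to highest concentration, with DMSO vehicle plates as background controls.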
HT1080 IDH1KD tx = HT-1080 IDH1 knockdown cell toxicity (counter line); Potency, µM (titrated, usually from 46.1 µM), hits mostly cytotoxic; 360,000 tested, 2% active; HT-1080 IDH1 knockdown viability, ATP luminescence, 48 h
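Luminescent ATP read-out (CellTiter-Glo, 10 min at room temperature) after 48 h compound exposure at 37 °C gave viability of IDH1-knockdown HT-1080 cells. Activity was normalised to DMSO and cell-free wells, then fitted as concentration-response curves.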
MCF10A rerep = induces DNA re-replication in MCF 10a normal breast cells; MCF 10A DNA re-replication, Hoechst nuclear intensity, 48 h; Potency, µM (top dose mostly 46.1 µM), most hits filed as activators; 350,000 tested, 2.9% active; AID 624296; also: nearly all actives have a fitted effect of over 50% in size
SW480 rerep = induces DNA re-replication in SW480 colon adenocarcinoma cells; 340,000 tested, 1.8% active; SW480 DNA re-replication, Hoechst DNA content imaging, 48 h; Potency, µM (series often up to 46.1 µM), most hits filed as activators; AID 624297; also: nearly all actives have a fitted effect of over 55% in size
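250 cells/well; 23 nL cpd via pin tool; 48 hr, 37 C, 5% CO2; Hoechst 40 min; imager read of total nuclear intensity, ex 405/em 500-530 nm.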
Numbers stand for hits; n = inactive; u = inconclusive; x = no result shown; [ ] = remark or other dose. Hits are enriched below; roughly 7.9% of the tested compounds scored in any of these assays. Calls follow the shape of the dose curve; as a rule, active = well fitted curve in the direction sought with a large enough effect; inconclusive = small, poorly fitted or top-dose-only effect, or another doubt; inactive = no such curve, though single readings can be large; an effect the other way counts as inactive or inconclusive.

SMILES	KB-V1 cytotox	HT1080-NT tox	KB-3-1 cytotox	HT1080 IDH1KD tx	MCF10A rerep	SW480 rerep
CCc1ccc2oc(-c3ccc(OC)cc3)cc(=Nc3c(C)n(C)n(-c4ccccc4)c3=O)c2c1	9.2µM	n	u	n	u	n
CN(CC(=O)Nc1ccccc1Cl)C(=O)COC(=O)Cc1ccc(F)cc1	n	n	n	n	n	n
CN(C)CCNc1ncnc2ccc(-c3ccc4c(c3)OCO4)cc12	n	x	n	x	x	x
CCOC(=O)C1CCN(C(=O)CSc2n[nH]c(-c3ccccc3Cl)n2)CC1	n	x	n	x	x	x
CC(C)(C)OC(=O)N1CCC(c2c(C(=O)N3CCC(c4ccccc4)C3)cnn2-c2cccc(Cl)c2)CC1 (stereo unspecified)	n	x	u	x	x	x
O=C(Cc1ccc(S(=O)(=O)N2CCOCC2)s1)N1CCN(S(=O)(=O)c2cccc([N+](=O)[O-])c2)CC1	n	n	n	n	n	n
COc1ccc(/C=C/C(=O)c2ccc3c(c2)OCO3)cc1OC	u	n	n	n	u	u
Cc1ccc(Cl)c2sc(NC(=O)C3=COCCO3)nc12	n	n	n	n	u	n
Cc1ccc(NC(=O)Cn2sc3nc(C)cc(C)c3c2=O)c(Cl)c1	n	n	n	u	4.6µM	u
COCCn1c(SCC(=O)Nc2ccc(S(=O)(=O)N3CCOCC3)cc2)nc2ccccc21	5.2µM	n	n	n	n	n
CC1(C(=O)NS(=O)(=O)c2ccc(Br)cc2)CCN1C(=O)Cc1cccs1 (stereo unspecified)	n	n	n	n	x	x
COc1ccc(S(=O)(=O)N2CCC(C(=O)c3ccc4c(c3)OCCO4)CC2)cc1	n	n	u	n	n	n
C=CCn1c(Cc2cccs2)nnc1SCC(=O)c1ccc2ccccc2c1	u	n	n	n	12µM	n
COc1ccc(-c2nc(C)c(CCNC(=O)c3cccs3)s2)cc1	8.2µM	x	n	x	x	x
COC(=O)c1ccccc1NC(=O)c1nc(S(=O)(=O)Cc2ccccc2)ncc1Cl	n	n	n	n	u	n
COc1ccc(-c2cc(C(F)(F)F)nc(SCC(=O)NCCc3ccc(OC)c(OC)c3)n2)cc1	n	x	n	x	x	x
COc1ccc(NC(=O)c2cc(-c3ccc(OC)c(OC)c3)nc3ccccc23)c(OC)c1	u	n	u	n	u	n
O=C(COc1ccc(Cl)cc1Cl)Nc1ccccn1	u	n[9.24 µM]	u	10µM	n	n
COc1ccc(NC(=O)N(C)[C@H]2C[C@H]3c4[nH]c5ccccc5c4CCN3C[C@H]2[C@H](C)O)cc1	n	u	n	u	x	x
COc1ccc(NC(=O)C23CC4CC(C2)CC(c2ccccc2)(C4)C3)c(OC)c1	14.6µM	n	n	n	u	u
O=C(c1ccc(Cl)cc1)C(CN1CCCC1)c1ccccc1 (stereo unspecified)	n	18.4µM	u	20.6µM	4.11µM	u
COc1ccc(S(=O)(=O)Nc2cccc3c2O[C@H](CN(C)C(=O)Nc2ccc4c(c2)OCO4)[C@@H](C)CN([C@H](C)CO)C3=O)cc1	n	n	n	n	n	u
C/C(=N\NC(=O)c1c(Cl)c(C)nn1C)c1cccc(NC(=O)COc2ccccc2)c1	n	n	n	n	n	n[9.22 µM]
CCN1CCN(Cc2ccc(NC(=O)c3cc(NC(=O)c4ccc5n[nH]nc5c4)cc(OC)c3)cc2C(F)(F)F)CC1	n	n	n	n	n	n[9.22 µM]
Cc1nn(C)c(C(=O)Nc2ccn(Cc3c(F)c(F)cc(F)c3F)n2)c1[N+](=O)[O-]	13µM	n	n	n	n	n
C[C@H]1CN([C@@H](C)CO)C(=O)c2cc(Br)cnc2O[C@H]1CN(C)C(=O)c1ccccn1	n	n	n	n	x	x
C/C(=N\NC(=O)c1c(Cl)c(C)nn1C)c1ccc(NC(=O)COc2ccc(Cl)cc2C)cc1	n	n	n	n	21µM	n
COc1ccc(/C=c2\s/c(=C\C(=O)C(C)(C)C)[nH]c2=O)cc1O	n	n	n	n	u	n
Cc1ccc(-c2c[n+]3c(n2-c2ccccc2)CCC3)cc1	n	u	1.3µM	u	8.2µM	u
